Data: the supplement of paper PMC12494721
Structures can show the parent of a compound that is named as a salt.

The molecules below were run on Escherichia coli IAI1 (assay: growth (OD595) fold change vs plate DMSO controls (fold change (ratio)); higher = more growth). Details: incubation time: 27 h, anaerobic, 37 °C.
Method in brief: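 Growth is expressed as the fold change relative to the median of the DMSO control wells on each plate. Cultures in mGAM were grown anaerobically in 96-well plates for 27 h at 37 °C, shaken, and read at 595 nm. Readings were blank-subtracted, corrected for compound background with 20 µM compound solutions in water, and converted to OD with a calibration factor of 5. Fold changes above 1.5 were set to NA, and each value is the mean of 2 biological replicates.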

Row | SMILES | growth
1 | OC[C@H]1O[C@@H](O[C@H]2[C@H](O)[C@@H](O)[C@H](O)O[C@@H]2CO)[C@H](O)[C@@H](O)[C@H]1O [Lactose] (50 µM) | 1.02
2 | C[C@@]12CC[C@@H]3[C@@](CC[C@H]4[C@@]3(C)CCC[C@@]4(C)C(=O)O)(CC1=O)C2 [Iso-Steviol] (50 µM) | 0.954
3 | CCCCOc1ccc(C(=O)CCN2CCCCC2)cc1 [Dyclonine hydrochloride] (20 µM) | 0.992
4 | CN(C)c1nc(N(C)C)nc(N(C)C)n1 [Altretamine] (20 µM) | 1.05
5 | c1ccc(CNc2ncnc3nc[nH]c23)cc1 [Aminopurine, 6-benzyl] (20 µM) | 0.978
6 | OCCN1CCN(CC/C=C2/c3ccccc3Sc3ccc(C(F)(F)F)cc32)CC1 [Flupentixol dihydrochloride cis-(Z)] (20 µM) | 0.959
7 | Cc1onc(-c2ccccc2)c1C(=O)N[C@@H]1C(=O)N2[C@@H]1SC(C)(C)[C@@H]2C(=O)O [Oxacillin sodium] (20 µM) | 0.994
8 | Cc1ccc(Cl)c(Nc2ccccc2C(=O)O)c1Cl [Meclofenamic acid sodium salt monohydrate] (20 µM) | 0.972
9 | Clc1ccc(C(Cn2ccnc2)OCc2c(Cl)cccc2Cl)c(Cl)c1 (configuration not stated) [Isoconazole] (20 µM) | 0.858
10 | NNc1nncc2ccccc12 [Hydralazine hydrochloride] (20 µM) | 0.997
11 | O=C(O)CCC(=O)c1ccc(-c2ccccc2)cc1 [Fenbufen] (20 µM) | 1.02
12 | C[C@]12CCC(=O)C=C1C=C[C@@H]1[C@@H]2CC[C@@]2(C)[C@H]1CC[C@@]21CCC(=O)O1 [Canrenone] (20 µM) | 1.03
